{"source": "ChEMBL document CHEMBL3988442", "about": "“University of Dundee, Small-Polar-MMV Screening Library” (2021)", "note": "The whole screen tested about 48,000 compounds, of which about 13,000 (27%) showed an effect of 50% or more. The list shows a part of the results."}
{"system": "Wolbachia pipientis", "test": "Anti-Wolbachia Cell-Based Screen", "assay_type": "functional", "parameters": "scale not given: in the data most compounds retested in dose-response had high values", "conditions": "5 µM", "units": {"Percent Effect": "%"}}
{"smiles": "O=C(C1=CCCC1)N1CCO[C@H]2[C@@H](OCC3CC3)CC[C@@H]21", "Percent Effect": -8.51}
{"smiles": "Cc1ccc(N2CCCN(C(=O)c3c(C)oc(C)c3C)CC2)nn1", "Percent Effect": 8.16}
{"smiles": "CC(=O)c1cccc(S(=O)(=O)NCC(C)(O)c2cccs2)c1", "note": "(centres undefined)", "Percent Effect": 1.748}
{"smiles": "CNC(=O)[C@@H](c1ccccc1OC)N1CCC[C@H]1C(=O)NC1CC1.Cl", "Percent Effect": -3.931}
{"smiles": "CC(SCc1ccc(Br)c2cccnc12)C(N)=O", "note": "(centres undefined)", "Percent Effect": -7.187}
{"smiles": "COC(=O)CN(C(=O)c1ccco1)c1cccc(F)c1", "Percent Effect": 6.947}
{"smiles": "CCC(CC)CNCC1(S(C)(=O)=O)CCOCC1", "Percent Effect": -4.414}
{"smiles": "Cc1cc(N2CCCN(C(=O)CSCC3CC3)CC2)ccn1", "Percent Effect": 97.17}
{"smiles": "Cc1nonc1NC(=O)CCn1cc(Br)ccc1=O", "Percent Effect": -2.489}
{"smiles": "Cn1cc(CN2CC[C@@H]3[C@@H](CCC(=O)N3CCc3ccccc3)C2)cn1", "Percent Effect": -6.541}
{"smiles": "Cl.O=C(c1ccccc1F)N1CC2(CCNCC2)c2cc(Cl)ccc21", "Percent Effect": 106.3}
{"smiles": "CCc1cc(CN(C)Cc2nc(-c3sccc3C)oc2C)on1", "Percent Effect": -5.101}
{"smiles": "CCOc1cccc(COC(=O)c2ccc(Cl)cn2)n1", "Percent Effect": -10.12}
{"smiles": "O[C@H]1COCCN(Cc2cccc(C(F)(F)F)c2)C1", "Percent Effect": 1.348}
{"smiles": "CC(O)c1cccc(N2CCC3(CCC(=O)N(CC(N)=O)C3)CC2)n1", "note": "(centres undefined)", "Percent Effect": -13.92}
{"smiles": "Cc1ccnc(OC[C@@]23CCO[C@@H]2CCN(c2ncccn2)C3)n1.O=C(O)C(F)(F)F", "Percent Effect": -11.59}
{"smiles": "N#Cc1cn[nH]c1NCc1cc(Cl)cc(Cl)c1O", "Percent Effect": 77.61}
{"smiles": "Cc1ccc2cccc(C(=O)N3CCN(c4cccnn4)CC3)c2n1", "Percent Effect": -2.333}
{"smiles": "Cc1nc(NS(=O)(=O)c2cc(C)c(Br)cc2C)no1", "Percent Effect": 12.58}
{"smiles": "Cc1nnc(SCCC(=O)N(C)Cc2ccc(F)cc2F)[nH]1", "Percent Effect": 2.141}
{"smiles": "CCN(Cc1cccc(-c2ccncc2)c1)S(C)(=O)=O", "Percent Effect": 22.59}
{"smiles": "c1ccc2oc(CN3CCCCC3Cn3cncn3)nc2c1", "note": "(centres undefined)", "Percent Effect": 109.3}
{"smiles": "Cn1ccnc1-c1ccc(NCC2COc3ccccc3O2)nn1", "note": "(centres undefined)", "Percent Effect": -1.636}
{"smiles": "Cc1ccc2nc(CNCCCOc3ccccc3)cc(O)c2c1", "note": "[UCSF924]", "Percent Effect": -20.67}
{"smiles": "CS(=O)(=O)NCC1CCCCN1C(=O)c1ccsc1", "note": "(centres undefined)", "Percent Effect": -1.868}
{"smiles": "CN(C)[C@@H]1CN(C(=O)c2cc3cccc(F)c3[nH]2)C[C@H]1O", "Percent Effect": 116.9}
{"smiles": "O=C(NCc1ccc(Cl)s1)c1ccc(N2CCOC2=O)cc1", "Percent Effect": -4.831}
{"smiles": "c1ccc2sc(N3CCCN(c4ncnc5c4CCNC5)CC3)nc2c1", "Percent Effect": -7.795}
{"smiles": "O=C(O)C(F)(F)F.O=C(O)C(F)(F)F.O=C(O)C(F)(F)F.O=C(c1ccncc1)N1CCN(Cc2cccnc2)c2ncccc2C1", "Percent Effect": 105.3}
{"smiles": "CCOC(=O)c1n[nH]cc1CN1CCOC(Cc2ccc(OC)cc2)C1", "note": "(centres undefined)", "Percent Effect": -36.24}
{"smiles": "CN1CCN(Cc2ccccc2Cl)CC12CCC(=O)N(CC1CC1)CC2", "note": "(centres undefined)", "Percent Effect": 19.23}
{"smiles": "Cc1nn(C)c(N2CCOCC2)c1CNCc1ccnn1C", "Percent Effect": 142.8}
{"smiles": "O=C(Nc1ccc2c(c1)OCCO2)c1ccc(=O)[nH]n1", "Percent Effect": 99.56}
{"smiles": "Cc1ccccc1CN1CCN(C(=O)c2ccn(C(C)(C)C)c2)CC1", "Percent Effect": 106.5}
{"smiles": "Cn1ccnc1-c1ccc(NCC2COCCO2)nn1", "note": "(centres undefined)", "Percent Effect": -2.389}
{"smiles": "CN1CCCC1c1ccc(C(=O)Nc2c3c(nn2C)CCC3)s1", "note": "(centres undefined)", "Percent Effect": 105.6}
{"smiles": "CCOCCn1nnc(C2(NC(=O)c3ccccc3)CCCC2)n1", "Percent Effect": -1.903}
{"smiles": "CNC(=O)c1cccc(NC(=O)NCc2ccc(SC)cc2)c1C", "Percent Effect": -19.71}
{"smiles": "COCC(=O)N(C)Cc1ccc(F)c(F)c1", "Percent Effect": 111.3}
{"smiles": "Cc1ccc(NC(=O)CCC2CC2)cc1N1CCOC1=O", "Percent Effect": -7.551}
{"smiles": "CCCOC1CCCN(C(=O)c2ccnnc2)C1", "note": "(centres undefined)", "Percent Effect": 0.837}
{"smiles": "CC(=O)N1CC(C)CN(Cc2ccon2)c2ccccc21", "note": "(centres undefined)", "Percent Effect": 7.641}
{"smiles": "CCc1ncnc(N2CCOCC2CCO)c1F", "note": "(centres undefined)", "Percent Effect": 97.7}
{"smiles": "O=C(Cc1ccc(S(=O)(=O)C(F)F)cc1)N1CCC1", "Percent Effect": -8.484}
{"smiles": "O=C1O[C@@H]2CN(CCc3ccccc3)C[C@@H]2N1CCCN1CCOCC1", "Percent Effect": -3.811}
{"smiles": "CCc1csc(C2CCCN(C(=O)c3ccc(=O)n(C)n3)C2)n1", "note": "(centres undefined)", "Percent Effect": -0.1419}
{"smiles": "CC(=O)N1CCC(N2CCOC[C@H]2c2nc(-c3ccncc3)c[nH]2)CC1", "Percent Effect": -16.93}
{"smiles": "Nc1nc(NCCO)cc(N2CCc3c([nH]c4ccccc34)C2)n1", "Percent Effect": 98.87}
{"smiles": "CCc1cc(N2CCC(N[C@@H]3CS(=O)(=O)C[C@H]3O)CC2)nc(N(C)C)n1", "Percent Effect": -8.378}
{"smiles": "C[C@@H]1C[C@H]2CN(C(=O)c3cccc4c3OCCO4)C[C@H]2O1", "Percent Effect": -11.28}
{"smiles": "CC1(C)CNC(=O)c2nc(CCN3CCC(O)CC3)[nH]c2C1", "Percent Effect": -46.57}
{"smiles": "COc1ccccc1CNC(=O)C1=NN(c2ccc(C)cc2)C(=O)CN1", "Percent Effect": 1.348}
{"smiles": "O=C(O)Cc1nc2nccc(-c3ccc(F)cc3)n2n1", "Percent Effect": 127}
{"smiles": "CC(=O)N1CCCN(CCCSCc2ccccc2)CC1", "Percent Effect": -18.43}
{"smiles": "c1ccc(-c2noc(CN3CCOC(Cn4cccn4)C3)n2)nc1", "note": "(centres undefined)", "Percent Effect": 10.47}
{"smiles": "COCCNc1nc2c(c(NCC3CCOC3)n1)CCNCC2", "note": "(centres undefined)", "Percent Effect": 0.8355}
{"smiles": "Cc1oncc1C(=O)N1CCC2(CC1)CC(N1CCOCC1)C2.O=C(O)C(F)(F)F", "Percent Effect": 99.49}
{"smiles": "O=C(NCc1cc(=O)n2c(n1)CN(CC1CCOC1)CCC2)C1CC1.O=C(O)C(F)(F)F", "note": "(centres undefined)", "Percent Effect": -7.493}
{"smiles": "CCn1ccnc1S(=O)(=O)Cc1ccc(C(N)=O)cc1", "Percent Effect": -8.81}
{"smiles": "OCCN1CCN(Cc2coc(-c3cccc(Cl)c3)n2)CC1", "Percent Effect": 116.8}
{"smiles": "CC(=O)N1Cc2nccn2CC(CNC(=O)c2ccnnc2)C1", "note": "(centres undefined)", "Percent Effect": -11.54}
{"smiles": "O=C(c1[nH]nc(C2CC2)c1Cl)N1CCN(S(=O)(=O)c2ccccc2)CC1", "Percent Effect": -6.506}
{"smiles": "CSCC(=O)N1CCC(Oc2cccc(C)c2)CC1", "Percent Effect": 1.414}
{"smiles": "CC(C)(C)c1coc([C@@H]2COCCN2Cc2c[nH]cn2)n1", "Percent Effect": -1.373}
{"smiles": "COC(=O)N1CCCCC1C(=O)N(C)Cc1cc(-c2cccnc2)no1", "note": "(centres undefined)", "Percent Effect": -13.17}
{"smiles": "CCC(C)Oc1ccc(CNCCNS(C)(=O)=O)cc1Cl", "note": "(centres undefined)", "Percent Effect": 97.61}
{"smiles": "Cc1nn(C)c(C)c1C(=O)N1CCN(C(=O)CCC2CCCCC2)CC1", "Percent Effect": -21.72}
{"smiles": "CCc1nnc2n1CCN(C(=O)c1cc3ccc(F)cc3nc1C)C2", "Percent Effect": 4.903}
{"smiles": "CC(C)CC(=O)N[C@H](C)c1c(-c2ccc(Cl)cc2)noc1C(=O)O.Cl", "Percent Effect": -0.2726}
{"smiles": "COc1cc(N2CC[C@@H](OC)[C@@H]2Cc2ccccc2)ncn1", "Percent Effect": 2.999}
{"smiles": "c1nc(N2CCCC2)ncc1CN1CCCC(CN2CCCCC2)C1", "note": "(centres undefined)", "Percent Effect": 95.39}
{"smiles": "CN1CC[C@H](c2ccccc2)[C@@H]2[C@H]1CCCCN2C(=O)c1cnccn1", "Percent Effect": -5.726}
{"smiles": "Cc1nn(C)c(C)c1C(=O)NCc1cccnc1OC1CCCC1", "Percent Effect": 2.821}
{"smiles": "CCCc1c(C(=O)NC2CCCC2)nnn1-c1ccc(OC)cc1", "Percent Effect": 0.3347}
{"smiles": "CN1CCN(Cc2cn3c(n2)CN(Cc2cccc(F)c2)CC3)CC1.O=C(O)C(F)(F)F.O=C(O)C(F)(F)F.O=C(O)C(F)(F)F", "Percent Effect": 118.6}
{"smiles": "Cc1cc(N2CCCN(C(=O)Cc3cc(F)cc(F)c3)CC2)ccn1", "Percent Effect": -40.46}
{"smiles": "CSCC(C)(O)CNc1ncccc1I", "note": "(centres undefined)", "Percent Effect": 15.53}
{"smiles": "O=C1NC2(CCN(C(=O)Cc3ccsc3)CC2)CC1c1ccccc1", "note": "(centres undefined)", "Percent Effect": 6.926}
{"smiles": "NC(=O)CC1CCN(C(=O)c2cnc(-c3ccccc3F)s2)CC1", "Percent Effect": 1.886}
{"smiles": "CC(=O)c1cccc(OCCCC(=O)N(C)Cc2cccc(O)c2)c1", "Percent Effect": -0.5874}
{"smiles": "CC(=O)N1CCCCC1c1nc2c(c(N3CCCCC3)n1)CN(C)CC2", "note": "(centres undefined)", "Percent Effect": -9.745}
{"smiles": "CCc1[nH]c2c(CNC(=O)C3CCCN(C)C3)cc(C)cc2c1C", "note": "(centres undefined)", "Percent Effect": -27.93}
{"smiles": "CC(C)N1CCC(c2ccnc3c(C(=O)N4CCOCC4)ncn23)CC1", "Percent Effect": -16.45}
{"smiles": "CCN(C(=O)CN1CCCC1c1cccs1)c1ccccc1C", "note": "(centres undefined)", "Percent Effect": 5.729}
{"smiles": "O=C(NC1CCC1)C1CCC2(CN(C(=O)c3ccco3)C2)O1", "note": "(centres undefined)", "Percent Effect": -15.31}
{"smiles": "CCc1nnsc1C(=O)N1CCCN(Cc2nccn2C)CC1", "Percent Effect": -3.239}
{"smiles": "CC(C)c1noc(C[S+]([O-])CC(=O)Nc2cc(F)ccc2F)n1", "note": "(centres undefined)", "Percent Effect": -11.5}
{"smiles": "O=C(c1c[nH]c(=O)c(Cl)c1)N1C[C@@H]2CC[C@H](C1)N(Cc1ccccc1)C2", "Percent Effect": -15.02}
{"smiles": "CN(C)C(=O)c1csc(-c2ccoc2)n1", "Percent Effect": -7.541}
{"smiles": "CC(C)NC(=O)N1C[C@H]2C[C@H](C(=O)N3CCCC3)[C@@H](C1)O2", "Percent Effect": -51.72}
{"smiles": "CC(NC(=O)NCc1cccs1)c1ccc2c(c1)CCC(=O)N2", "note": "(centres undefined)", "Percent Effect": 122.7}
{"smiles": "O=C(c1cc[nH]n1)N1CCc2ncnc(N3CCSCC3)c2CC1", "Percent Effect": 19.12}
{"smiles": "COc1ncc(CN(CCN(C)C)Cc2ccc(C)s2)cn1", "Percent Effect": 7.179}
{"smiles": "C/C(=C\\c1ccccc1)CN1CCCC(c2nnc3n2CCNCC3)C1.Cl", "note": "(centres undefined)", "Percent Effect": 87.16}
{"smiles": "COCCCN1CCC(NC(=O)C2CC2)CC1", "Percent Effect": -0.3398}
{"smiles": "Cn1cc(CCNC(=O)NCc2nnc3n2CCC3)cn1", "Percent Effect": -8.052}
{"smiles": "CN(C)C1(CNC(=O)c2c(O)cc(Cl)cc2Cl)CCOCC1", "Percent Effect": 85.78}
{"smiles": "COc1ccc(CN(Cc2cnn(C)c2)CC(C)C)cn1", "Percent Effect": -28.68}
{"smiles": "Cc1ccc2cc(C(=O)N3CCN(S(C)(=O)=O)CC3)[nH]c2c1", "Percent Effect": -2.597}
{"smiles": "O=C(NCCc1csc(-c2cnccn2)n1)c1cnn[nH]1", "Percent Effect": -5.851}
{"smiles": "Cl.c1nc(CCC2CCCN2)cc(N2CCCCCC2)n1", "note": "(centres undefined)", "Percent Effect": 105.3}
{"smiles": "c1cnc2c(CN3CCCCC3c3ccncn3)cnn2c1", "note": "(centres undefined)", "Percent Effect": 72.9}
{"smiles": "Cc1cc(C)nc(NC(C)Cc2cnccn2)n1", "note": "(centres undefined)", "Percent Effect": -26.5}
{"smiles": "O=C(c1cn(CC(=O)N2CCCC2)c2ccccc12)C1CC1", "Percent Effect": -23.59}
